# Source: PMC7826789 (International Journal of Molecular Sciences, 2021)
# Columns and labels:
# Conditions in all cases: Compound Concentration (nM):1000
# TBK1 = tested on: TBK1
# TEC = tested on: TEC
# TESK1 = tested on: TESK1
# TGFBR1 = tested on: TGFBR1
# TGFBR2 = tested on: TGFBR2
# TIE1 = tested on: TIE1
# TIE2 = tested on: T1, TIE2
# T1 construct: gene TEK
# TLK1 = tested on: TLK1
# TLK2 = tested on: TLK2
# TNIK = tested on: TNIK
# 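Note: KINOMEscan scanMAX binding as percent activity remaining versus control; lower means stronger binding.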
SMILES,Percent Control (TBK1),Percent Control (TEC),Percent Control (TESK1),Percent Control (TGFBR1),Percent Control (TGFBR2),Percent Control (TIE1),Percent Control (TIE2),Percent Control (TLK1),Percent Control (TLK2),Percent Control (TNIK)
COc1cc(N2CCN(C(C)C)CC2)ccc1Nc1nc(Nc2ccc(F)cc2C(=O)NC[C@@H](O)CO)c2cc[nH]c2n1 [GSK1392956A],100%,100%,92%,100%,100%,100%,100%,83%,92%,72%
COc1cccc(-n2ncc3c(N/N=C/c4ccncc4)ncnc32)c1 [GW784752X],100%,100%,85%,36%,100%,100%,100%,89%,93%,97%
COc1cc(/C=N/Nc2ncnc3[nH]ncc23)ccc1O [GW578748X],50%,100%,94%,100%,87%,100%,100%,86%,76%,94%
CCn1c(-c2nonc2N)nc2c(C#CC(C)(C)O)nc(OCCNC)cc21.Cl [GSK949675],95%,100%,100%,100%,100%,100%,96%,100%,100%,100%
COc1ccc(COc2ccc(Cc3cnc(N)nc3N)cc2OC)cc1 [GW632580X],99%,100%,99%,100%,100%,100%,100%,92%,100%,100%
COC(=O)Nc1nc2ccc(Oc3ccc(NC(=O)Nc4cc(C(F)(F)F)ccc4F)cc3)cc2s1.Cl [GW693917A],69%,78%,77%,100%,92%,3.1%,0.6%,87%,100%,74%
COc1ccc2cc(-c3c(-c4ccncc4)nc(-c4ccc(S(C)(=O)=O)cc4C)n3C)ccc2c1 [SB-633825],65%,66%,91%,9.7%,86%,3.8%,2.4%,94%,100%,54%
COc1ccc2[nH]c3c4[nH]c5ccc(OC)cc5c4c4c(c3c2c1)C(=O)NC4=O [GW296115X],59%,88%,90%,100%,100%,100%,100%,100%,95%,3%
Cl.O=C(O[C@H]1CN[C@H](C#Cc2cc3ncnc(Nc4ccc5c(cnn5Cc5ccccc5)c4)c3s2)C1)N1CCOCC1 [GSK200398A],100%,100%,96%,97%,100%,100%,100%,80%,72%,96%
Cl.O=S1CCN(Cc2ccc(-c3ccc4ncnc(Nc5ccc(OCc6ccccc6)c(F)c5)c4c3)o2)CC1 [GW576924A],100%,100%,100%,100%,100%,100%,100%,100%,100%,100%
CCS(=O)(=O)c1ccc(OC)c(Nc2ncc(-c3cccc(F)c3)o2)c1 [GW621970X],100%,100%,89%,100%,52%,69%,100%,100%,86%,82%
CN(C)c1cc2c(Nc3ccc4c(cnn4Cc4ccccc4)c3)ncnc2cn1 [GW282974X],55%,84%,87%,100%,100%,100%,100%,78%,80%,100%
CC1=C(C(=O)Nc2ccc3[nH]ncc3c2)C(c2ccc3ccccc3c2)CC(=O)N1 (centres unmarked) [GSK270822A],81%,90%,99%,85%,100%,80%,96%,89%,100%,85%
CCS(=O)(=O)c1ccc(OC)c(Nc2ncc(-c3cccc(OC)c3)o2)c1 [GW580509X],100%,100%,100%,81%,46%,49%,100%,100%,99%,75%
CC1=C(C(=O)Nc2ccc3[nH]ncc3c2)C(c2ccc(Cl)c(Cl)c2)CC(=O)N1 (centres unmarked) [GSK299115A],92%,92%,100%,100%,100%,90%,100%,84%,90%,100%
NS(=O)(=O)c1ccc(N/N=C2\C(=O)Nc3ccc(Cl)cc32)cc1 [GW280670X],100%,100%,100%,100%,100%,100%,100%,100%,100%,47%
COc1ccc2c(-c3ccnc(Nc4cccc(OC(F)(F)F)c4)n3)cnn2n1 [GW810372X],80%,100%,70%,100%,52%,100%,100%,100%,84%,100%
O=C1Nc2ccc(C(=O)c3ccco3)cc2C1=Cc1cc(Cl)c(O)c(Cl)c1 [GW406108X],40%,100%,100%,99%,58%,100%,100%,94%,97%,24%
Cl.O=C(Nc1ccc(Oc2ccc3[nH]c(NC(=O)c4ccccc4)nc3c2)cc1)Nc1cc(C(F)(F)F)ccc1F [GW709042A],88%,100%,96%,100%,100%,2.3%,7.5%,100%,86%,100%
NS(=O)(=O)c1ccc(N/N=C2\C(=O)Nc3ccc(C(=O)NCCc4c[nH]cn4)cc32)cc1 [GW300660X],72%,100%,100%,100%,100%,100%,100%,100%,100%,100%
